Laboratory results: PubChem BioAssay (NCATS)
Unmarked numbers belong to inactive results. Results filed as inconclusive are left out. Entries that show only a call come without a potency. Calls of active or inactive are those of the source. Unless noted, the call rests on the fitted dose curve; in most records, active means well fitted curve in the direction sought with a large enough effect; inconclusive means small, poorly fitted or top-dose-only effect, or another doubt; inactive means no such curve, though single readings can be large; an effect the other way counts as inactive or inconclusive.

Assays:
[1] = qHTS assay for measurement of the activity of small molecule inhibitors on Zika virus induced Caspase-3 activity in human iPSC derived neural progenitor cells (hNPCs) (AID 1224857); further: nearly all actives have a fitted effect of over 65% in size
Outline: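 Cells were plated at 350 per well and grown 16 to 20 hours. Compound pretreatment lasted one hour, after which ZIKV (2 FFU/cell) was added for 6 hours. Percent inhibition was normalized between uninfected and infected controls.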

[2] = qHTS assay for measurement of the activity of small molecule inhibitors on Zika virus induced Caspase-3 activity in human astrocytoma cells (AID 1224859)
Outline: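 Percent inhibition of virus-induced caspase-3/7 signal is calculated against uninfected and ZIKV-infected control cells. Cells are SNB-19, infected at 2 FFU/cell for 6 h after 1 h compound exposure.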

[3] = qHTS assay to identify small molecule inhibitors of chordoma cells - UCH-1 (AID 1259355); further: nearly all actives have a fitted effect of over 55% in size
Outline: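 Cells (800/well) were seeded and left overnight at 37 C, 5% CO2, then treated with drugs at 15 concentrations plus a combination mix of auranofin, camptothecin, doxorubicin, rubitecan and topotecan. Viability after 48hr was read by CellTiter-Glo luminescence.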

[4] = qHTS assay to identify small molecule inhibitors of chordoma cells - UCH-2 (AID 1259356); further: series mostly up to about 46 µM
[5] = NS1 protein of Zika virus - qHTS assay to identify small molecule inhibitors in human HEK 293 cells (AID 1347053); further: series mostly up to about 46 µM; nearly all actives have a fitted effect of over 55% in size
Outline: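 Following 20 h seeding, HEK 293 cells took compound, then 1 h later ZIKV MR766 (MOI = 0.5). Incubation ran 24 h at 37 C before TR-FRET detection of NS1; a drop in signal indicates inhibition.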

[6] = molecular target: T1, Tyrosine-protein phosphatase non-receptor type substrate 1 (Homo sapiens) + Leukocyte surface antigen CD47 (Homo sapiens) (UniProt P78324+Q08722); assay: CD47-SIRPalpha protein protein interaction - LANCE assay qHTS validation (AID 1347057; active means well fitted curve in the direction sought with a large enough effect in the signal ratio, with a control signal flat, not every such curve was filed as active; the % refers to the signal ratio; further: series mostly up to about 38 µM)
T1 sequence (P78324 whole entry, looked up): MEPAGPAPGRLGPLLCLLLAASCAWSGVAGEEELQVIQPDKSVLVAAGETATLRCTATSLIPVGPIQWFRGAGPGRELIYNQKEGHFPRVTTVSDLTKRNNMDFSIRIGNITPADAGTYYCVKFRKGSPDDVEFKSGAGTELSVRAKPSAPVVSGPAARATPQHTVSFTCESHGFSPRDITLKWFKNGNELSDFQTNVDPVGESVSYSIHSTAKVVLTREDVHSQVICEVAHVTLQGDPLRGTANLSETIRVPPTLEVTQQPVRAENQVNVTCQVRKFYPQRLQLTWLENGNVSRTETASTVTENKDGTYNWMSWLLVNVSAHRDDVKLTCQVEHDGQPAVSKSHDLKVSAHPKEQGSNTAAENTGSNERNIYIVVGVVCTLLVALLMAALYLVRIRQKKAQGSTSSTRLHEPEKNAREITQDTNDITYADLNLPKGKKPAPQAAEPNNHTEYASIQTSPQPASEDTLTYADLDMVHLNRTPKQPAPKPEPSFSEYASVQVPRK
T1 sequence (Q08722 whole entry, looked up): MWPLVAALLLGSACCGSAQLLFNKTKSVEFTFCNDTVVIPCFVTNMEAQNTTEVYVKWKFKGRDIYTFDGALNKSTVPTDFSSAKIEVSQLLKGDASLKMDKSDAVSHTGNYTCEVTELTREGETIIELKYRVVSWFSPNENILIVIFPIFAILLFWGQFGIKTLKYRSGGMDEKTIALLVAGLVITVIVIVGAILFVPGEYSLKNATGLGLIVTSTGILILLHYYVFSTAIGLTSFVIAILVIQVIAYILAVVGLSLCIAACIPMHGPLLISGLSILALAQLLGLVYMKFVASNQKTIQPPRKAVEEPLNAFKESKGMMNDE
Outline: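 First, His-tagged CD47 and Eu-labelled anti-His antibody met the compound for 30 min; next, site-specifically biotinylated SIRPalpha was added for 30 min; finally streptavidin-APC was added before reading the TR-FRET ratio.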

[7] = molecular target: T1, Tyrosine-protein phosphatase non-receptor type substrate 1 (Homo sapiens) + Leukocyte surface antigen CD47 (Homo sapiens); assay: CD47-SIRPalpha protein protein interaction - Alpha assay qHTS validation (AID 1347059);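 further: bead proximity luminescence from CD47 binding SIRPalpha after compound preincubation with SIRPalpha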
Outline: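 Biotinylated Avi-tagged SIRPalpha (25 nM) preincubated 30 min with compound, then His-tagged CD47 (12.5 nM) added 30 min; AlphaScreen with Ni-NTA acceptor and streptavidin donor beads. PBS pH 7.4, 0.05% IGEPAL, room temperature; 7-point titrations.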

[8] = qHTS of pediatric cancer cell lines to identify multiple opportunities for drug repurposing: Primary screen for TC32 cells (AID 1347089); further: nearly all actives have a fitted effect of over 60% in size; further: potency means the concentration at half of the fitted maximal effect
Outline: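 qHTS, TC32, 48 h drug treatment, CellTiter-Glo luminescence as a proxy for metabolically active cells; primary top concentration 46 µM (MIPE 11-pt, NPC 8-pt); confirmatory 11-pt.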

[9] = P-glycoprotein substrates identified in KB-8-5-11 adenocarcinoma cell line, qHTS therapeutic library screen (AID 1346987); further: nearly all actives have a fitted effect of over 65% in size
Outline: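 P-gp-mediated resistance screen: KB-8-5-11 cells treated 72 h with compounds in dose-response. CellTiter-Glo viability.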

[10] = Natriuretic polypeptide receptor (hNpr1) antagonism - Pilot counterscreen GloSensor control cell line (AID 1347045; calls by dose curve; further: series mostly up to about 38 µM)
Outline: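 This counterscreen uses HEK293 cells expressing the GIP/pGS-40F cGMP biosensor. Compound-treated cells are challenged with 50 uM sodium nitroprusside, and the luciferase signal is compared before and after stimulation.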

[11] = molecular target: Atrial natriuretic peptide receptor 1 (Homo sapiens) (UniProt P16066); assay: Natriuretic polypeptide receptor (hNpr1) antagonism - Pilot screen (AID 1347049; calls by dose curve;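 further: agonist-evoked cGMP luminescence read 20 min after hNppA addition; series mostly up to about 58 µM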)
Atrial natriuretic peptide receptor 1 (Homo sapiens), sequence (P16066 whole entry, looked up): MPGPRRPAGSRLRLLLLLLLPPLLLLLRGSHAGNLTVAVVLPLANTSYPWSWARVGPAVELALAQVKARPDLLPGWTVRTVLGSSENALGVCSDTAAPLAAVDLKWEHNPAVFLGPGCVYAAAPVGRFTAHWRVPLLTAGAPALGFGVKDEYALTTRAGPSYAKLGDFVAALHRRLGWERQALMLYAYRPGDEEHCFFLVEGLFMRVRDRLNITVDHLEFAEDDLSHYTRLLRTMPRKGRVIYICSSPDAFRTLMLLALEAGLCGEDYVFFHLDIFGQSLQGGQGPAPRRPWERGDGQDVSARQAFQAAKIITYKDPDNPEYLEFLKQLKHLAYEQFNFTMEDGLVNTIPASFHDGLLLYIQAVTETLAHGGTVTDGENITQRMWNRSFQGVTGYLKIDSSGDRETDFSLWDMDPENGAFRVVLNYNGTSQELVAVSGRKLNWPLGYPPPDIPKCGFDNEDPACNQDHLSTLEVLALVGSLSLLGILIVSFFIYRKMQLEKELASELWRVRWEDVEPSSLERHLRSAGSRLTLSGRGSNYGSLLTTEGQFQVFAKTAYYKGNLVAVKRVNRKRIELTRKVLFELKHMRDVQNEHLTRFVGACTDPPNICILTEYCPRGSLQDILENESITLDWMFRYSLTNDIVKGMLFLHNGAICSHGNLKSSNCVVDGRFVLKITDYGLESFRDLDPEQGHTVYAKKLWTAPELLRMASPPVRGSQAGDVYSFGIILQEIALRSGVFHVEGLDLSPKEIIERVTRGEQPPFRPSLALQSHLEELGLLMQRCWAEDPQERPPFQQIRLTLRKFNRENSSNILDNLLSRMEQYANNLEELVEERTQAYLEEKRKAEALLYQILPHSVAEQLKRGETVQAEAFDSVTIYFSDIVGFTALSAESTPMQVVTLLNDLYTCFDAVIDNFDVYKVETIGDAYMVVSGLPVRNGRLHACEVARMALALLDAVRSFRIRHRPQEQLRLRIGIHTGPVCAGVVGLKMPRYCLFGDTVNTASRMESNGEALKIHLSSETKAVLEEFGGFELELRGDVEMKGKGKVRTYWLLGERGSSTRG
Outline: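 HEK293 cells expressing hNpr1 and GloSensor cGMP luciferase, 1500/well, loaded with 2% GloSensor reagent 2 h, compound 30 min at room temperature; luminescence read before and 20 min after 0.1 nM hNppA stimulation.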

[12] = molecular target: Atrial natriuretic peptide receptor 2 (Homo sapiens) (UniProt P20594); assay: Natriuretic polypeptide receptor (hNpr2) antagonism - Pilot subtype selectivity assay (AID 1347050; calls by dose curve)
Atrial natriuretic peptide receptor 2 (Homo sapiens), sequence (P20594 whole entry, looked up): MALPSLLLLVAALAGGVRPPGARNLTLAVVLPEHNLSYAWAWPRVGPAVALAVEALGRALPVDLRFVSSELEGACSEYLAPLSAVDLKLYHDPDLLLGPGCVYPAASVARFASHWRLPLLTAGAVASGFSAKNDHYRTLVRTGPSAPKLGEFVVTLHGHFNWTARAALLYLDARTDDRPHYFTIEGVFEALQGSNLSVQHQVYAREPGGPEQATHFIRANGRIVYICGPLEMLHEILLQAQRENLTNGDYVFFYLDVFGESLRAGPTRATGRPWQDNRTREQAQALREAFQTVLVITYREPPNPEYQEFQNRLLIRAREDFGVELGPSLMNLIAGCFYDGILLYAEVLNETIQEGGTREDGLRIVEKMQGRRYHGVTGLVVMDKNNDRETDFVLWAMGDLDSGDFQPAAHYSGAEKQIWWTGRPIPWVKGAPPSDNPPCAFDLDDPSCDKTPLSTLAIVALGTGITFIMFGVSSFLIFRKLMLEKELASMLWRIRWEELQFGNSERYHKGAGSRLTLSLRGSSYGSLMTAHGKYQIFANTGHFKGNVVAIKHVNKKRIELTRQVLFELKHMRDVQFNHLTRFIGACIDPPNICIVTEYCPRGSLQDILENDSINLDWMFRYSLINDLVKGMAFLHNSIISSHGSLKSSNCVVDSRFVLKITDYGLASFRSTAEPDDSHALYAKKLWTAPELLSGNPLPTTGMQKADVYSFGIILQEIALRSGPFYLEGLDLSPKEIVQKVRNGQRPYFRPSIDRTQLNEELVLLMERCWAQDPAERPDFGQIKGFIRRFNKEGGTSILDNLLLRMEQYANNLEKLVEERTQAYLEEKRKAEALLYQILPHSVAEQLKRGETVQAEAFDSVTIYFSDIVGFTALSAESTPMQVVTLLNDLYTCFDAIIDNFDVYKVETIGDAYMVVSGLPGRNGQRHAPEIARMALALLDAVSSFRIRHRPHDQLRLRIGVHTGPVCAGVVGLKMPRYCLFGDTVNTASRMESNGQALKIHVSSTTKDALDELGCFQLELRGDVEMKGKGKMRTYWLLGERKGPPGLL
Outline: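 HEK293 cells expressing hNpr2 and a GloSensor cGMP luciferase sensor, 1500/well, preloaded 2 h with 2% GloSensor reagent, compound 30 min, then 1 nM hNppC for 20 min. Antagonism from luminescence after versus baseline pre-read; LOPAC in 1:5 titrations.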

[13] = molecular target: Parathyroid hormone/parathyroid hormone-related peptide receptor (Homo sapiens) (UniProt Q03431); assay: qHTS for PTHR1 Agonists: Optimization Screen against the NCGC LOPAC library (AID 1347079);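 further: GloSensor cAMP luminescence in HEK-293 GP2 cells expressing human PTHR1 with IBMX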
Parathyroid hormone/parathyroid hormone-related peptide receptor (Homo sapiens), sequence (Q03431 whole entry, looked up): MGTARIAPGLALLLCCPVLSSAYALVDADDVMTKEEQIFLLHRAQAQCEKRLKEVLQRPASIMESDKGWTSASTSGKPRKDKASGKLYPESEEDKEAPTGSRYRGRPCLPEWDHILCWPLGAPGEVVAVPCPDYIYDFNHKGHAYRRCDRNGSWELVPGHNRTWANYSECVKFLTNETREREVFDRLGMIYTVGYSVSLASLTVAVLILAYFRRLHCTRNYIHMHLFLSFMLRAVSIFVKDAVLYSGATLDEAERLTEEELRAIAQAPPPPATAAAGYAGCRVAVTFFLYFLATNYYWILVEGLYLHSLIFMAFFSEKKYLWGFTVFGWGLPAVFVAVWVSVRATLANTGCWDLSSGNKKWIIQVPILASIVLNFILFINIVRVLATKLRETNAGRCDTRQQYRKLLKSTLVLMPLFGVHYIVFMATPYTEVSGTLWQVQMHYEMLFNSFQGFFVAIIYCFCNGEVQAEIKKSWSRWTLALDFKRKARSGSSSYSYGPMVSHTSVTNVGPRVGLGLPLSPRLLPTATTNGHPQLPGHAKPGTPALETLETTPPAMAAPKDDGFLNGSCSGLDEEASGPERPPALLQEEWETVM
Outline: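 Compounds were tested across a qHTS titration. PTHR1-expressing GP2 cells report cAMP rises via GloSensor luminescence after 1 hr compound exposure at 37C with IBMX present.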

Compound: O=C1NC(=O)[C@@]2(CCOc3ccc(F)cc32)N1
- outcome [1]: inactive
- outcome [2]: inactive
- Potency [3]: inactive
- outcome [4]: inactive
- Potency [5]: inactive
- outcome [6]: inactive
- outcome [7]: inactive
- Potency [8]: inactive

Compound: CC1(C)CO[C@@H](CC(=O)O)CN1
- outcome [1]: inactive
- outcome [2]: inactive
- Potency [3]: inactive
- outcome [4]: inactive
- Potency [9]: inactive
- Potency [5]: inactive
- Potency [8]: inactive

Compound: NC(=O)NC(=O)Cc1ccccc1
- outcome [1]: inactive
- outcome [2]: inactive
- Potency [3]: inactive
- outcome [4]: inactive
- Potency [9]: inactive
- Potency [5]: inactive
- Potency [8]: inactive

Compound: CCN(CC)CCNC(=O)c1c(C)[nH]c(/C=C2\C(=O)Nc3ccc(F)cc32)c1C
- outcome [1]: inactive
- outcome [2]: inactive
- Potency [3]: inactive
- Potency [8]: 8.36 µM (active)

Compound: c1ccc2c(CC3=NCCN3)cccc2c1
- outcome [1]: inactive
- outcome [2]: inactive
- Potency [3]: inactive
- outcome [4]: inactive
- Potency [9]: inactive
- Potency [5]: inactive
- Potency [8]: inactive

Compound: Cc1ccc2nc(N)[nH]c(=O)c2c1Sc1ccncc1
- outcome [1]: inactive
- outcome [2]: inactive
- Potency [3]: inactive
- outcome [4]: inactive
- Potency [5]: inactive
- Potency [8]: 8.36 µM (active)

Compound: O=Cc1ccccc1C=O
- outcome [1]: inactive
- outcome [2]: inactive
- Potency [3]: inactive
- outcome [4]: inactive
- Potency [5]: inactive
- Potency [8]: inactive

Compound: C[C@](N)(Cc1ccc(O)cc1)C(=O)O
- outcome [1]: inactive
- outcome [2]: inactive
- Potency [3]: inactive
- outcome [4]: inactive
- outcome [10]: inactive
- outcome [11]: inactive
- Potency [12]: inactive
- Potency [5]: inactive
- outcome [6]: inactive
- outcome [7]: inactive
- Potency [13]: inactive
- activity change, negative = cytotoxic [8]: 12.9% [at 4.81 µM]

Compound: O=C1N=C(O)CN1/N=C/c1ccc(-c2ccc([N+](=O)[O-])cc2)o1
- outcome [1]: inactive
- outcome [2]: inactive
- outcome [4]: inactive
- Potency [9]: inactive
- outcome [10]: inactive
- outcome [11]: inactive
- Potency [12]: inactive
- Potency [5]: inactive
- outcome [7]: inactive
- Potency [13]: inactive
- Potency [8]: inactive

Compound: CCOc1ccc2ccccc2c1C(=O)N[C@@H]1C(=O)N2[C@@H]1SC(C)(C)[C@@H]2C(=O)O
- outcome [1]: inactive
- outcome [2]: inactive
- Potency [3]: inactive
- outcome [4]: inactive
- Potency [9]: inactive
- Potency [5]: inactive
- Potency [8]: inactive

Compound: CCCCN(CCCC)CCCOC(=O)c1ccc(N)cc1
- outcome [1]: inactive
- outcome [2]: inactive
- Potency [3]: inactive
- outcome [4]: inactive
- Potency [5]: inactive
- Potency [8]: inactive

Compound: c1ccc(CN(CC2=NCCN2)c2ccccc2)cc1
- outcome [1]: inactive
- outcome [2]: inactive
- Potency [3]: inactive
- outcome [4]: inactive
- Potency [9]: inactive
- Potency [5]: inactive
- Potency [8]: inactive
